TDP1 cell CPT: growth inhibition of DT40 Tdp1-/-;hTDP1 cells with camptothecin (screen for TDP1 inhibitors) | chicken DT40 Tdp1-/-;hTDP1 cells + 20 nM CPT, ATP luminescence, 48 h | Potency, µM (top dose mostly 46.2 µM), inactives show at the highest dose activity change, negative = growth inhibition, actives largely listed as inhibitors | 420,000 tested, 12% active | AID 686979; note: potency is the fitted concentration of half-maximal effect; nearly all actives have a fitted effect of over 55% in size
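Cell growth measured by CellTiter-Glo luminescence after a minimum 48 h, 37 C compound exposure with 20 nM CPT in Tdp1-knockout DT40 cells stably expressing hTDP1, seeded 400/well; qHTS titration format.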
HT1080NT lethal: kills 2HG-producing HT-1080-NT fibrosarcoma cells | HT-1080-NT fibrosarcoma viability, CellTiter-Glo ATP luminescence, 48 h | Potency, µM (highest dose often 46.1 µM), for the others: at the highest dose activity, negative = less viability, usual class: cytotoxic | 360,000 tested, 1.6% active | AID 686970;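 note: NT is the 2HG producing partner of a matched IDH1 knockdown line; potency is the fitted concentration of half-maximal effect; 0% = DMSO-treated cells and -100% = media-only wells without cells; nearly all actives have a fitted effect of over 55% in size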
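Toxicity toward the 2HG-producing NT line was scored as %Activity, normalised to DMSO and no-cell wells, from CellTiter-Glo luminescence after 48 hours' treatment.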
TDP1 cell noCPT: qHTS for Inhibitors of human tyrosyl-DNA phosphodiesterase 1 (TDP1): qHTS in cells in absence of CPT; DT40 Tdp1-/- hTDP1 cells, no CPT, ATP luminescence, 48 h; Potency, µM (titrated, usually from 46.2 µM), for inactives: at the highest dose activity change, negative = growth inhibition, usual class: inhibitors; 420,000 tested, 15% active; note: potency is the fitted concentration of half-maximal effect; nearly all actives have a fitted effect of over 55% in size
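Compound effects on proliferation are scored in DT40 Tdp1-/-;hTDP1 cells in the absence of CPT. ATP levels (CellTiter-Glo luminescence) are recorded after a ≥48 hr, 37 °C incubation.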
ELG1 repair inh: inhibitors of ELG1-dependent DNA repair in HEK293T cells; 330,000 tested, 2.3% active; HEK293T ELG1-luciferase reporter, luminescence, 16 h; DNA damage induced by 5-fluorouridine; Potency, µM (top dose mostly 46.1 µM), inactives show at the top dose activity change, negative = inhibition, hits mostly inhibitors; note: potency is the fitted concentration of half-maximal effect; nearly all actives have a fitted effect of over 55% in size
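HEK293T cells expressing luciferase-tagged ELG1 (2,000/well) received 5-Fluorouridine plus compound or DMSO for 16 hr at 37 °C. Luciferase was read by ONE-Glo luminescence after 30 min at room temperature.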
IL1B secr inh: inhibitors of inflammasome signaling (IL-1 beta secretion). 360,000 tested, 4.7% active. THP-1 LPS/ATP IL-1B secretion, AlphaLISA, 16 h; stronger effect = lower value. AID 743279. activity change, % at 57.5 µM; in the data active = activity change below about -50%; inconclusive = mostly about -30% to -49%
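Secreted IL-1B measured by AlphaLISA bead assay after 16 h compound exposure of THP-1 cells; compounds (final up to 57.5 uM) added 1 h before LPS (250 ng/mL) and ATP (1.25 mM) stimulation; lower signal means less secretion.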
HT1080 IDH1KD tx: kills HT-1080 cells with IDH1 knockdown. Potency, µM (titrated, usually from 46.1 µM), without a hit: at the top dose activity, negative = toxicity, usual class: cytotoxic. 360,000 tested, 2% active. HT-1080 IDH1 knockdown viability, ATP luminescence, 48 h;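 note: potency is the fitted concentration of half-maximal effect; 0% = DMSO wells and -100% = cell-free medium wells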
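Using the IDH1-knockdown HT-1080 line run in the same batch and compound series as the NT line, viability after 48 h at 37 °C was determined by CellTiter-Glo luminescence and expressed as % activity.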
* hit, by the source's call; ? = inconclusive; / = no result shown; ! = not confirmed by another sample; [ ] = dose if it differs, or a comment. Compounds with a hit are over-represented: about 19% of the library has one in this group of screens. Unless noted, calls come from the whole dose curve; as a rule, active = well fitted curve in the direction sought with a large enough effect; inconclusive = small, poorly fitted or top-dose-only effect, or another doubt; inactive = no such curve, though single readings can be large; an effect the other way counts as inactive or inconclusive. Unless noted, % is set by controls: 0 for no effect and ±100 for the full control effect.

SMILES	TDP1 cell CPT	HT1080NT lethal	TDP1 cell noCPT	ELG1 repair inh	IL1B secr inh	HT1080 IDH1KD tx
COc1ccc(CCNC(=O)C(=O)NCC2OCCN2S(=O)(=O)c2ccc(Cl)cc2)cc1 (configuration not stated)	?	-20.7%	?	?	-1.3	-2.3%
Cc1ccccc1Cc1c(C)nc2c(C(=O)NCc3ccco3)cnn2c1C	14.1µM*	?	?	-11.4%	?	?
O=C1CC(c2c(F)cccc2Cl)c2c(c3ccccc3oc2=O)O1 (configuration not stated)	1.4%	/	2.2%	/	/	/
CC(=O)OC1CCC2(C)C3CCC4(C)C(OC(C)=O)CCC4C3C(C)C2(O)C1 (configuration not stated)	?	15.3%	14.6µM*	/	-4.4	10.7%
CC(C)[N+](C)(C)CC(O)CN(c1ccccc1)c1ccccc1 (configuration not stated)	?	5.6%	-27.1%	2.3%	-18.4	-6.6%
Cc1cc(C)cc(Nc2nc3ccc(C)cc3n3cnnc23)c1	-24.9%	0.0%	?	-0.7%	-5.8	-2.1%
CCCNC(=O)c1cnn2c(C)c(Cc3c(C)cc(C)cc3C)c(C)nc12	3.66µM*	/	1.84µM*	/	/	/
CCOC(=O)c1cccc(NC(=O)NCc2ccc3c(c2)CCN3C(=O)c2ccccc2)c1	16.4µM*	/	16.4µM*	/	/	/
Cn1c(=O)c2c(-c3ccccc3)n3c(c2n(C)c1=O)C(c1cc(Cl)ccc1O)Nc1ccccc1-3 (configuration not stated)	9.2µM*	/	14.6µM*	/	/	/
O[C@@H]1CCCN2CCc3c([nH]c4ccccc34)[C@H]12	14.6µM*	-10.8%	?	/	-4.6	6.8%
CCOC(=O)c1cccc(C2=C(CNC(=O)c3nccs3)[C@H]3CC[C@@H](C2)N3Cc2ccccc2)c1	14.6µM*	-7.8%	23.1µM*	/	1.5	-14.5%
CC(=O)N1CC(=O)Nc2ccc(Cl)cc2C1c1ccccc1 (configuration not stated)	12.0%	12.9%	-10.0%	?	20.8	6.6%
CCOC(=O)c1ccccc1NC(=O)c1c(O)[nH]c(=O)[nH]c1=O	0.1%	10.6%	-13.7%	/	6.5	4.7%
CS(=O)(=O)c1ccc(C2=C(CNC(=O)c3cccnc3)[C@H]3CC[C@@H](C2)N3Cc2ccccc2)cc1	-2.3%	0.9%	-17.9%	/	8.5	0.4%
N#Cc1c(Br)n(C2OC(CO)C(O)C2O)c2ncnc(N)c12 (configuration not stated)	1.46µM*	7.31µM*	1.16µM*	/	-68.9*	3.26µM*
C/C=C(/C)C(=O)O[C@H]1C(C)=C2[C@H]([C@@H]1OC(=O)CCCCCCC)[C@@](C)(OC(C)=O)C[C@H](OC(=O)CCC)[C@@]1(O)[C@H]2OC(=O)[C@@]1(C)O	?	/	-8.2%[21.1 µM]	/	/	/
COc1cccc(C2C([N+](=O)[O-])=C(N)Oc3c2c(=O)oc2ccccc32)c1 (configuration not stated)	-8.7%	7.8%	-11.2%	-0.2%	-8.3	11.4%
CSCCC(c1nnnn1-c1c(C)cccc1C)N1CCC(n2c(=O)[nH]c3ccccc32)CC1 (configuration not stated)	25.9µM*	-2.4%	18.4µM*	/	22.6	-3.7%
O=c1oc(-c2cccc(C(F)(F)F)c2)nn1-c1ccc(C(F)(F)F)cn1	-2.5%	?	-16.8%	?	/	14.8%
O=C1NC(=S)NC(=O)C1=Cc1ccc(OCC(=O)N2CCCC2)cc1	-14.4%	11.8%	19.1%	0.8%	18.3	-2.7%
O=c1[nH]c2ccccc2n1C1CCN(C(CCc2ccccc2)c2nnnn2C2CCCCC2)CC1 (configuration not stated)	20.6µM*	9.0%	13µM*	/	-60.8*	15.9%
NCC(CP(=O)(O)O)c1ccc(Cl)cc1 (configuration not stated)	-3.6%	/	-9.3%	/	/	/
CCCCn1c(O)c(C=NC2CCCCC2N)c(=O)[nH]c1=O (configuration not stated)	?	-6.8%	-4.3%	-1.9%	-2.6	3.5%
[Cl][In]([Cl])[Cl]	?	/	-9.2%[92.5 µM]	/	/	/
Cc1ccc2c(c1)C1CN(C)CCC1N2C(=O)COc1ccc(N(C)C(=O)C(C)(C)C)cc1 (configuration not stated)	?	-2.9%	18.4µM*	1.9%	-76.3*	-0.4%
SMILES	TDP1 cell CPT	HT1080NT lethal	TDP1 cell noCPT	ELG1 repair inh	IL1B secr inh	HT1080 IDH1KD tx
CC(C)(C)c1ccc(O)c(N=Cc2c(O)ccc3ccccc23)c1	25.9µM*	-7.5%	16.4µM*	-17.0%	78.7	-27.2%
O=C(CCCc1nc(-c2ccc(Cl)cc2)no1)NCC1CCCO1 (configuration not stated)	?	-12.6%	18.4µM*	-19.1%	26.3	-5.7%
CCN(CC)C(=O)c1ccc(NC(=O)c2ccc(-n3cncn3)c([N+](=O)[O-])c2)cc1	-29.1%	6.0%	?	0.7%	-5.3	16.7%
CCNC(=O)NC(=O)C(C)OC(=O)c1c(C)nn(Cc2ccccc2)c1Cl (configuration not stated)	0.5%	-0.8%	5.7%	-20.0%	11.1	1.6%
O=C(NCc1ccc(C(=O)N2CCC3(CC2)OCCO3)cc1)c1cccc(Br)c1	?	6.5%	-28.3%	?	26.0	11.0%
CCOP(=O)(OCC)C(NC(=O)c1cccc(C)c1)C(Cl)(Cl)Cl (configuration not stated)	16.8%	11.4%	-1.5%	?	36.6	6.2%
OCC1OC(n2cnc3cc(Cl)c(Cl)cc32)C(O)C1O (configuration not stated)	14.6µM*!	?	?	/	?	?
CN1C[C@@H]2C[C@@H](c3cccn3-c3ccccn3)N3CCC[C@@]23C1=O	4.0%	-8.6%	-6.8%	-0.9%	19.0	-1.4%
CCN(CC)c1ccc(NC(=O)c2cccc(C)c2)cc1S(=O)(=O)Nc1ccccc1OC	16.4µM*	5.0%	23.1µM*	?	-29.5	0.0%

Compound activity (PubChem BioAssay)
